# Assays:
# Test in all cases: PBM binding z-score (relative to random genomic background probes); higher = stronger binding; sequences stand for … in GC…GCGATTGACAGCGTAGAATGAAGG
# [1] = test system: FXR:RXRa (NR concentration 270 nM, RXRa partner concentration 90 nM)
# In short: (§1)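 Random background probes are the reference for binding z-scores. These scores derive from regression-normalized fluorescence on custom Agilent 4×180K protein-binding microarrays incubated 1 h with ligand-free nuclear receptor dimers. Binding was detected with antibodies against each partner (one per run).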
# [2] = test system: LXRa:RXRa (NR concentration 270 nM, RXRa partner concentration 90 nM)
# In short: as §1
# [3] = test system: LXRa homodimer (NR concentration 270 nM)
# In short: as §1
# [4] = test system: LXRb:RXRa (NR concentration 270 nM, RXRa partner concentration 90 nM)
# In short: as §1
# [5] = test system: LXRb homodimer (NR concentration 270 nM)
# In short: as §1
# [6] = test system: PPARa:RXRa (NR concentration 270 nM, RXRa partner concentration 90 nM)
# In short: as §1
# [7] = test system: PPARg:RXRa (NR concentration 180 nM, RXRa partner concentration 90 nM)
# In short: as §1
# [8] = test system: PPARg:RXRa 270nM:90nM, anti-RXR (NR concentration 270 nM, RXRa partner concentration 90 nM)
# In short: as §1
# [9] = test system: PPARg:RXRa 30nM:10nM, anti-RXR (NR concentration 30 nM, RXRa partner concentration 10 nM)
# In short: as §1
# [10] = test system: PPARg:RXRa 90nM:30nM, anti-RXR (NR concentration 90 nM, RXRa partner concentration 30 nM)
# In short: as §1
Sequence,PBM binding z-score [1],PBM binding z-score [2],PBM binding z-score [3],PBM binding z-score [4],PBM binding z-score [5],PBM binding z-score [6],PBM binding z-score [7],PBM binding z-score [8],PBM binding z-score [9],PBM binding z-score [10]
GCTGCTAGGTCACGTTGGTCAGCTAACGGGTACG,3.59,2.38,0.0398,1.73,-0.378,3.5,3.91,3.87,1.1,2.79
AGAATGAGGTTATTGAGATCAGGGAATTGCGGTC,2.32,1.71,0.125,1.34,-0.146,2.79,1.67,2.07,0.258,1.31
TCACATAGGTAAACAGGTGAAAGTCCGTAAGTTA,0.14,0.698,0.285,0.803,-0.368,2.06,1.27,2.75,3.62,3.11
TCTTGTAGATCAGCAGGCTAAGAAAGCTGGCCAA,-0.304,-0.495,-0.573,-0.216,-0.933,0.0616,-0.735,0.857,2.22,1.47
GCTGCTAGGTCAAGTTGGTCAGCTAACGGGTACG,4.8,3.29,0.651,2.31,0.442,3.64,2.48,2.94,0.55,2.09
AGTCAAAGTTCAACTAGGTAACGTAAGATATGCT,7.15,6.16,4.88,4.22,1.72,5.32,7.34,6.67,4.2,6.24
TGTCAAAGTTCAAAGGTAACGTCAGTATCCACAC,7.51,6.72,4.98,4.84,1.79,5.79,8.85,7.88,5.71,7.79
GGAACGAGGGCAAGTAGATAGCAGAGTTTGATGG,0.456,0.278,-0.397,-0.016,-0.00645,1.36,1.21,0.904,0.0838,0.493
CGTCCAAGGTCATTGCTAGGTCAGTGAAAGCATT,6.96,5.75,3.09,4.57,1.37,5.32,3.8,5.08,1.55,3.62
ATAACAAGGTGATCGTGAGGTCGTTGATACTAAC,1.71,1.19,0.521,1.1,0.521,1.89,0.967,0.692,0.235,0.705
ACTAGCAGGCCATGTTTGGGTCACTCAAACAAAG,0.27,-0.058,-0.283,0.735,-0.846,1.31,0.145,0.304,-0.51,-0.31
CCTACTGGGCCATTCTGAGGTCATTGATCATATG,2.12,3.35,4.95,2.83,0.173,3.25,1.63,2.38,0.733,1.84

# — the supplement of paper PMC6555819
